The whole screen tested about 310,000 compounds, of which about 14,000 (4.5%) showed an effect of 50% or more. Effects have a minus sign here. Only a selection was taken, and strong results are over-represented in it overall.
Target: human ether-à-go-go-related gene (hERG) potassium channel (human, UniProt Q12809)
Experiment: primary screen, population patch clamp on CHO cells stably expressing hERG; higher = less effect of the substance
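Note: peak tail current of the secondary pulse compared with the same well before compound.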

Sequence of human ether-à-go-go-related gene (hERG) potassium channel (Q12809 whole entry, looked up): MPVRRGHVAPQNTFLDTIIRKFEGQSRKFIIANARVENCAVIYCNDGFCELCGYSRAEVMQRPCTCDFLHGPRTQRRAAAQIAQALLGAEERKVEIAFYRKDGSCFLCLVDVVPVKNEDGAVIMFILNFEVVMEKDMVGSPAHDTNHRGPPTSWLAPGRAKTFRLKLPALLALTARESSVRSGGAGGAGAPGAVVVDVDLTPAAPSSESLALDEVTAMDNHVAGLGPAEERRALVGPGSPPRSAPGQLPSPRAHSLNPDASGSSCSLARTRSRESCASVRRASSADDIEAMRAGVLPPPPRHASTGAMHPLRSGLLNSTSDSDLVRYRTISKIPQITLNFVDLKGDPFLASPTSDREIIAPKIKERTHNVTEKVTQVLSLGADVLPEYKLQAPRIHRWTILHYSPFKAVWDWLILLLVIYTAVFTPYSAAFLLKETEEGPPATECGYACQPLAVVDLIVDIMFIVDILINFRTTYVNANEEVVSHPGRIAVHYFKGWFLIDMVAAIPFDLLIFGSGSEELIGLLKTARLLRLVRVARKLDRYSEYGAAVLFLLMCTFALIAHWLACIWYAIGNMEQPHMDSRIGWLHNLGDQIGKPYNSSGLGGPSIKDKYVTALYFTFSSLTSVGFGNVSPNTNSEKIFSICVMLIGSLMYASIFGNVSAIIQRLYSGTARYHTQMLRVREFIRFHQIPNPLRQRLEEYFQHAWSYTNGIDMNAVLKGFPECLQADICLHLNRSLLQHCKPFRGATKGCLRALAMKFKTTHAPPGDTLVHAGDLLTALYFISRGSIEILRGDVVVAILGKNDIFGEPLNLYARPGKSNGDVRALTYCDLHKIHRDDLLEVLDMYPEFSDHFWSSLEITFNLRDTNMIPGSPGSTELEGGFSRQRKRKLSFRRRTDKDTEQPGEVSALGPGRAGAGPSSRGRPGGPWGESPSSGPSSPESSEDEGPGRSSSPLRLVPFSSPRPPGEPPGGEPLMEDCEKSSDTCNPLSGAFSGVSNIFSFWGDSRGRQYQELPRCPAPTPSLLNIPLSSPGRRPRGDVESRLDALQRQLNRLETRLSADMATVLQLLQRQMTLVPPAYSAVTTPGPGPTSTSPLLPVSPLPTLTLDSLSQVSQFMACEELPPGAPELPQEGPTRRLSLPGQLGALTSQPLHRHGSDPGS

Compound	hERG current change (%, negative = inhibition) at 10uM
CCC1CCCCN1CCCNC(=O)CCNC(=O)Cn1cnc2ccccc2c1=O (centres unmarked)	-0.683%
CC12CCC(=O)N1C(C(=O)Nc1ccc(Cl)c(S(=O)(=O)N3CCCCC3)c1)CS2 (centres unmarked)	-34.3%
CC(=O)n1cc([C@@H]2C=C(C(=O)N3CCN(Cc4ccc5c(c4)OCO5)CC3)O[C@H](OCCCCO)C2)c2ccccc21	-50.2%
COc1ccc2cc3cc(C(=O)NCCN4CCN(Cc5ccccc5)CC4)oc3nc2c1	-71.8%
O=C(COc1ccccc1O)Nc1ccc(Cl)cc1	5.23%
CCOC(=O)c1[nH]c2c(c1C)C(=O)CC(c1ccc(OC)c(OC)c1)C2 (centres unmarked)	-9.84%
Cc1cc(Cl)ccc1OCC(=O)NC1CCCC1	-22.2%
O=C(Nc1ccccc1Oc1cccnc1)C1CCCN(C/C=C/c2ccccc2)C1 (centres unmarked)	-76.9%
Cc1ccc(S(=O)(=O)N2CCN(C(=O)CCn3nc(C)c(C)c3C)CC2)cc1	11.1%
O=C(Nc1ccccc1)c1ccc(NCCN2C(=O)CCC2=O)c([N+](=O)[O-])c1	10.9%
CC(C)Cc1nnc(NC(=O)CCC(=O)N2CCN(c3ccc([N+](=O)[O-])cc3)CC2)s1	-72.3%
CN1CCN(c2nc3c(c(=O)n(C)c(=O)n3C)n2Cc2cccc3ccccc23)CC1	-5.1%
COc1ccc(S(=O)(=O)NC2CCCC2)cc1C(N)=O	4.15%
COc1cc2c(cc1OC)CN(c1ccc([N+](=O)[O-])cc1Cl)CC2	-41%
O=C(Cc1ccccc1[N+](=O)[O-])N/N=C/c1cccnc1	10%
O=c1ccc2cc(S(=O)(=O)N3CCN(c4cc(Cl)ccc4Cl)CC3)ccc2o1	-20.7%
N/C(=N\OC(=O)CSc1ccccc1)c1ccncc1	0.55%
COc1cc(CNCc2cccs2)ccc1OCc1ccccc1.Cl	-31.8%
Cc1cc2nc3n(c2cc1C)CC1CC(C(=O)NCc2ccccc2)N(C)C31 (centres unmarked)	-31.4%
COc1cc2nc(COc3ccc(C#N)cc3)n(CC#N)c(=O)c2cc1OC	-50.7%
COC(=O)c1sccc1NC(=S)Nc1cc(OC)ccc1OC	30.4%
O=C(CN1CCN(Cc2ccccc2)CC1)Nc1cccc(C(F)(F)F)c1	-71.6%

Compound	hERG current change (%, negative = inhibition) at 10uM
Cc1cc(NCCCN2CCOCC2)n2nc(C)c(-c3ccccc3)c2n1	-14.6%
Cc1cc(=O)n(Cc2ccccc2)c2ccccc12	4.79%
Cl.O=C(CCCN1CCC(O)(c2cccc(C(F)(F)F)c2)CC1)c1ccc(F)cc1	-75.6%
O=C1C=C(c2ccc3c(c2)OCO3)C[C@@H](c2ccc3c(c2)OCO3)C1	10.9%
CN1CCN(C(=O)c2ccc(Oc3ccc([N+](=O)[O-])cc3)cc2)CC1	-50.6%
CN(CC(=O)Nc1ccccc1Br)C(=O)CN1CCN(c2ccccc2Cl)CC1	-29.6%
O=C(c1ccc(Cl)c(Cl)c1)N1CCC(=O)N(C(CO)Cc2ccccc2)CC1 (centres unmarked)	5.42%
CCOC(=O)C1CCN(Cc2cc(C(C)C)c(O)c(C(C)C)c2)CC1	-41.3%
Cc1ccccc1CC(=O)Nc1ccc2c(C)cc(=O)oc2c1	-15.3%
O=C(N/N=C\c1ccccn1)c1ccccc1O	11%
c1ccc(COc2cncc(-c3cccnc3)c2)cc1	-17.8%
Oc1ccc(-c2nnc(Nc3cccc(O)c3)c3ccccc23)cc1	-7.99%
CCSc1nc(-c2ccccc2)nc2c1CCCC2	7.26%
O=C(N/N=C/c1ccco1)c1ccc(NC(=O)C2CC2)cc1	18.2%
CCN(CC)Cc1c(O)ccc2occ(C(=O)c3ccc(OC)cc3)c12	-74.2%
Cc1cc(Br)ccc1NC(=S)N1CCOCC1	12.5%
Cc1cc(/N=C/C=C2\N(C)c3ccccc3C2(C)C)n(CCC#N)n1	-29.8%
CC(=O)N1CCN(Cc2nc3cc(NC(=O)c4ccccc4Cl)ccc3n2C)CC1	-20.8%
CC(=O)c1ccc(NC(=O)C(C)Sc2nnc(C3CCCCC3)o2)cc1 (centres unmarked)	-4.84%
CC(=O)NCCC(=O)N1CCc2c([nH]c3ccccc23)C1c1cccc(Cl)c1 (centres unmarked)	-24.2%
CC(=O)c1ccc(N(CC(=O)NC2CCCCC2)C(=O)CNC(=O)c2ccco2)cc1	-7.74%
Cc1ccccc1Nc1nc(NCc2ccco2)c2ccccc2n1.Cl	-63.6%

Compound	hERG current change (%, negative = inhibition) at 10uM
Cc1cccc(NC(=O)N(Cc2cc3cc(C)ccc3[nH]c2=O)CC2COCCO2)c1 (centres unmarked)	6.43%
COc1ccc([C@H]2CC(=O)C=C(c3ccc4ncccc4c3)C2)cc1	-3.25%
CSc1ncc(CN2CCCC(C(=O)c3ccc(C(C)(C)C)cc3)C2)cn1 (centres unmarked)	-31.9%
COc1ccc(C(=O)C2CCCN(Cc3ccc(C#CCCO)cc3)C2)c(OC)c1 (centres unmarked)	-51.2%
O=C(CSc1nnc2c(Cl)cc(Cl)cn12)N1CCOCC1	-6.52%
COc1cc2nc(N3CCN(C(=O)[C@H]4COc5ccccc5O4)CC3)nc(N)c2cc1OC	-37.7%
CC1CCCC(NS(=O)(=O)c2cc(Br)cnc2N)C1C (centres unmarked)	-8.36%
CC(=O)Nc1ccc(S(=O)(=O)N2CCN(S(=O)(=O)N3CCCCCC3)CC2)cc1	8.41%
CCN1CCN(C(c2ccc(F)cc2)c2nnnn2Cc2ccc3c(c2)OCO3)CC1.Cl (centres unmarked)	-44%
O=C1COc2ccc(C(=O)COC(=O)CNC(=O)C3CCCCC3)cc2N1	-7.17%
Cc1ccn2c(Nc3ccccc3)c(-c3ccccn3)nc2c1	-10.8%
FC(F)(F)c1cccc(N2CCN(C3CC4CCC3C4)CC2)c1 (centres unmarked)	-1.68%
Cc1cccc(Cn2c(=O)c3c(nc4n3CCN4Cc3ccco3)n(C)c2=O)c1	-52.2%
CN(C)CCOc1ncnc2c1oc1ccccc12	-13.5%
CCOC(=O)c1c(NC(=O)Cc2ccccc2)sc2c1CCN(C)C2.Cl	-53%
CCCC1=C(C(=O)OCC)C(c2c(C)nn(-c3ccccc3)c2Cl)C(C#N)=C(N)O1 (centres unmarked)	-16.1%
S=c1[nH]nc(-c2ccncc2)n1/N=C/C(Cl)=C\c1ccccc1	23.3%
COc1cccc(CC(=O)NCC2(N3CCCCC3)CCCCC2)c1	25%
O=C1c2ccccc2C(=O)N1CC(O)COCc1ccccc1 (centres unmarked)	19.4%
CCOC(=O)c1ccc(-n2c(CN3CCN(CC)CC3)nc3ccc([N+](=O)[O-])cc3c2=O)cc1	-55%
C=CCN=C(C)C1=C(O)CCC1=O	16.5%

— paper PMC4336329 (PLoS ONE, 2015)
